According to ChEMBL document CHEMBL3988442, “University of Dundee, Small-Polar-MMV Screening Library” (2021):

What was measured:
[1] = molecular target: T1, Aspartate--tRNA(Asp/Asn) ligase (Mycobacterium tuberculosis (strain ATCC 25618 / H37Rv)) (UniProt P9WFW3); experiment: Assay for Asp RNA synthetase-1 from Mycobacterium tuberculosis; format: functional; parameters: scale not given: direction of the effect not stated beside the values; details: 30 µM; note: in the data most compounds retested in dose-response had high values
T1 sequence (whole entry): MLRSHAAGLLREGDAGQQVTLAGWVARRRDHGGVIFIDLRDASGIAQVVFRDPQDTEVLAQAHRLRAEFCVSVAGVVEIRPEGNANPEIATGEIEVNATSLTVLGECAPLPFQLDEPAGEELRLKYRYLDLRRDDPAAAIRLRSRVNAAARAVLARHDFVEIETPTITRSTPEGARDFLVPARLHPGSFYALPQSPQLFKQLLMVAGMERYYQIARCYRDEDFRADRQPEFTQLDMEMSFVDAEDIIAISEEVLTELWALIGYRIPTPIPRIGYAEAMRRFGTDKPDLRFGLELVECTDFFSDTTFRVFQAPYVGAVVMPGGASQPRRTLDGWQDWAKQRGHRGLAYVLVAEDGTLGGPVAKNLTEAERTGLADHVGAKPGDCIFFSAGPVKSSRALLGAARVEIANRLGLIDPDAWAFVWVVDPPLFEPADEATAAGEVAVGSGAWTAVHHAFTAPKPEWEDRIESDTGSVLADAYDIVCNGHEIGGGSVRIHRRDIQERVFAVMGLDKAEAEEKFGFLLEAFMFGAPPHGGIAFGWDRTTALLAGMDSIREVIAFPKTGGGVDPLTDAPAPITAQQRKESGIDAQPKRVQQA

[2] = molecular target: Shiga toxin 2 (Escherichia coli O157:H7) (UniProt P09385+P09386); experiment: E. coli 0.157:H7 Shiga Toxin SOP - stx2 screening assay; format: functional; parameters: scale not given: direction of the effect not stated beside the values; details: 30 µM

Structure (SMILES)	Percent Effect [1]	Percent Effect [2]
CCN1CCN(c2ncc(-c3cc(C)no3)c(-c3ccc(C)s3)n2)CC1	2.72%	2.82%
CCS(=O)(=O)N1CCO[C@H]2[C@H](OCCCn3cccn3)CC[C@@H]21	0.786%	-17.2%
CC(C)c1ccc(-c2nnn(CCNS(C)(=O)=O)n2)cc1	-1.05%	-43.9%
COCCN1C(=O)CCC12CCN(C(=O)CC1CC1)CC2	2.75%	0.89%
c1ccc(-c2nnn3c2COC(CNCC2CCOCC2)C3)cc1 (centres undefined)	2.63%	-21.1%
Cc1nc(CN2CCC3(CCN(c4ncc(F)cn4)C3)C2=O)cs1 (centres undefined)	7.33%	-9.92%
CNC(=O)c1ccc(CN2CCC(N(C)Cc3noc(C)n3)C2)cc1 (centres undefined)	-0.577%	7.96%
CC1CCN(c2ncc3c(n2)CN(c2ccccc2)C3=O)CC1	3.06%	-36.5%
O=S(=O)(c1cccs1)N1CCCn2cnc(CN3CCCC3)c2C1	6.2%	-4.47%
O=C(CCOc1ccccc1)N1CCC(Nc2cccnn2)CC1	4.24%	6.7%
Cc1ccc(NC2CCN(C(=O)c3c(C)noc3C)CC2)nn1	-3.12%	7.22%
CCn1ccnc1CNCC1CCCN1c1cc(NC)ncn1 (centres undefined)	1.78%	-12.7%
c1cc(CNCC2OCCc3cn(CC4CCOCC4)nc32)ccn1 (centres undefined)	4.2%	-5.21%
CC(C)NC(=O)COc1nc(C(C)(C)C)no1	0.301%	2.21%
CCn1ncc2c1CCCC2NCC1=Cc2ccccc2OC1 (centres undefined)	4.82%	-23.2%
Cc1ccc2c(c1)C1(CCNCC1)CN2C(=O)CN(C)C	-0.657%	6.1%
Cc1ccc(OCC(O)CN2CCC(Cn3cccn3)CC2)cc1 (centres undefined)	-1.46%	-51.7%
CCn1cnnc1CNC(=O)N1CCN(Cc2ccccc2)CC1	-0.692%	8.37%
Cc1cc(=O)n2ncnc2n1CC(O)c1cc(F)ccc1F (centres undefined)	3.44%	1.57%
O=C(NCCNC(=O)N1CCC(c2ccccc2)C1)C1CC1 (centres undefined)	-0.747%	-19.2%
CCOc1ccnc(N2CCN(C(=O)c3cc(Cl)c[nH]3)CC2)n1	-2.48%	18.5%
O=C(CCCOc1ccc(F)cc1F)N1CCCC1Cn1cccn1 (centres undefined)	-7.61%	17.6%
Cc1nc(CN2CCCN(CC(=O)Nc3cccnc3)CC2)no1	1.58%	16.4%
Cc1oc(C)c(C(=O)NCc2cccnc2N(C)C)c1C	-2.01%	35.3%
Cc1cc(OCC(=O)NC(C)c2ccc(N3CCOCC3)cc2)no1 (centres undefined)	5.44%	-21.7%
CC(=O)N1CCN(C(=O)NCc2csc(Br)c2)CC1	0.204%	5.42%

Structure (SMILES)	Percent Effect [1]	Percent Effect [2]
N#Cc1ccnc(N2CCN(C(=O)NC3CCS(=O)(=O)C3)CC2)c1 (centres undefined)	-2.74%	8.29%
Cc1noc(C)c1C(=O)N1CC[C@H]2C[C@@H](c3nccs3)O[C@@H]2C1	3.92%	3.87%
CC(C)c1cc(NC(=O)CN2CCc3ccccc3C2)on1	-1%	-13%
CCN1CCC(NC(=O)CN2CCCC2Cn2cncn2)CC1 (centres undefined)	-1.82%	-12.3%
CC(=O)Nc1ccc(CNC2CC(=O)N(Cc3cccc(F)c3)C2)cc1 (centres undefined)	-2.06%	-10.3%
Cc1occc1C(=O)N1CCCC2(CCN(CCN3CCCC3)C2=O)C1 (centres undefined)	1.84%	-29.2%
CSc1ccccc1C(C(=O)O)N1CCN(Cc2ccccn2)CC1 (centres undefined)	-1.38%	17.4%
COc1ccc(Cc2cccc(C3CCN(C)CC3)n2)cc1	-1.77%	-4.18%
COc1cc(C(=O)N2CCCC(CNS(C)(=O)=O)C2)cc(OC)c1C (centres undefined)	-4.03%	25.9%
Cc1ccccc1C(=O)Nc1cnn(CC(=O)NC2CCCC2)c1	2.07%	-6.1%
c1ccc(COC2CCN(c3cncc(-n4cccn4)n3)CC2)cc1	-3.76%	-38.3%
CN1CCCc2cc(CNC(=O)c3ccncc3)ccc21	-7.79%	-75.2%
Cc1nccc(CNC(=O)NCCOc2ccc(F)c(F)c2)n1	-2.26%	-21%
CCc1nc2n(n1)CC(NCC(=O)Nc1nccs1)CC2 (centres undefined)	-2.71%	2.48%
CCOc1ccc(CN2CCN(C(=O)c3ccc(C)n3C)CC2)cc1	2.42%	8.86%
COC(=O)C1CCN(C(=O)c2ccc(C)c(NS(C)(=O)=O)c2)CC1	-1.09%	-2.45%
Cc1nc(C)n(CC2CCCN2CC(=O)NCc2ccco2)n1 (centres undefined)	4.57%	-5.68%
CC(=O)Nc1nc(C(=O)Nc2ccc(N3CCCCC3)nc2)cs1	1.12%	-46.3%
COCCCN(C)Cc1nc2c(cnn2C)c(=O)[nH]1	-1.71%	-15.2%
CN1CCN(c2ncccc2CNc2ncccc2C#N)CC1	3.68%	2.01%
O=C(c1ccc[nH]1)N1CCCC(c2cc(C(F)(F)F)[nH]n2)C1 (centres undefined)	3.68%	36.4%
CC(C)C(=O)NCCNc1nccc(-c2cc(C(=O)O)ccn2)n1	0.977%	-4.31%
O=C(Nc1cnccn1)[C@H]1COC[C@H]2CN(C3CCCC3)C[C@H]21	-3.53%	8.55%
Cc1noc(C2CCN(C(=O)c3ccc(N(C)C)nc3)CC2)n1	-4.17%	-12.5%
CN(C)C(=O)Cc1ccc(NC(=O)NC2CCCCC2)cc1	-1.13%	1.55%
CNC(=O)[C@@]12CCCN(c3ncccn3)[C@@H]1CN(C(=O)NC(C)C)C2	1.62%	-25.1%
